Screen size: about 5,500 compounds; about 2,000 (36%) were called active. Not shown: some 18% with an inconclusive outcome. Rule as the data show it: active = normalized growth mostly below about 0.91 (no sharp cut-off); inconclusive = no clear call, values can overlap the other calls; inactive = mostly above about 0.92. This is one part of the list.
Assay: chemical genetic growth profiling, strain panel (AID 1159580);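 also: tested at 20 µM; growth read once vehicle control cultures reached saturation at 30 °C; 1 = growth at the plate median or of vehicle wells; lower values mean less growth of the strain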
Details: growth OD

Measured: normalized growth

CCN(CC)CCOc1ccc2c(c1)C(=O)c1cc(OCCN(CC)CC)ccc1-2
inactive: S. cerevisiae deletion strains, locus YJR075W, strain HOC1, active compounds read low 0.998 | S. cerevisiae deletion strains, locus YKL009W, strain mrt4, active compounds read low 0.973 | S. cerevisiae deletion strains, locus YKL068W, active compounds read low 0.975 | S. cerevisiae deletion strains, locus YKL085W, strain MDH1 (second series), active compounds read low 1.02 | S. cerevisiae deletion strains, locus YKL085W, strain MDH1, active compounds read low 1.02 | S. cerevisiae deletion strains, locus YKL160W, strain elf1, active compounds read low 0.96 | S. cerevisiae deletion strains, locus YKL190W, strain CNB1, active compounds read low 0.991 | S. cerevisiae deletion strains, locus YKR001C, strain vps1, active compounds read low 0.986 | S. cerevisiae deletion strains, locus YKR026C, strain gcn3, active compounds read low 0.98 | S. cerevisiae deletion strains, locus YKR091W, strain srl3, active compounds read low 0.982 | S. cerevisiae deletion strains, locus YLL001W, strain dnm1, active compounds read low 1.01 | S. cerevisiae deletion strains, locus YLL026W, active compounds read low 0.992 | S. cerevisiae deletion strains, locus YLL041C, strain sdh2, active compounds read low 0.998 | S. cerevisiae deletion strains, locus YLR027C, strain aat2, active compounds read low 0.996 | S. cerevisiae deletion strains, locus YLR039C, strain RIC1, active compounds read low 0.963 | S. cerevisiae deletion strains, locus YLR058C, strain SHM2, active compounds read low 0.994 | S. cerevisiae deletion strains, locus YLR102C, strain apc9, active compounds read low 0.975 | S. cerevisiae deletion strains, locus YLR113W, strain HOG1, active compounds read low 0.988 | S. cerevisiae deletion strains, locus YLR221C, strain rsa3, active compounds read low 0.993 | S. cerevisiae deletion strains, locus YLR258W, strain gsy2, active compounds read low 0.979 | S. cerevisiae deletion strains, locus YLR262C, strain YPT6 (second series), active compounds read low 1.05 | S. cerevisiae deletion strains, locus YLR262C, strain YPT6, active compounds read low 0.96 | S. cerevisiae deletion strains, locus YLR268W, strain sec22, active compounds read low 0.984 | S. cerevisiae deletion strains, locus YLR320W, strain mms22, active compounds read low 0.995 | S. cerevisiae deletion strains, locus YLR330W, strain CHS5, active compounds read low 0.988 | S. cerevisiae deletion strains, locus YLR342W, strain FKS1 (second series), active compounds read low 1.01 | S. cerevisiae deletion strains, locus YLR342W, strain FKS1, active compounds read low 0.981 | S. cerevisiae deletion strains, locus YLR357W, strain rsc2, active compounds read low 0.963 | S. cerevisiae deletion strains, locus YLR370C, strain arc18, active compounds read low 0.987 | S. cerevisiae deletion strains, locus YLR371W, strain rom2, active compounds read low 0.961 | S. cerevisiae deletion strains, locus YLR384C, strain iki3, active compounds read low 0.984 | S. cerevisiae deletion strains, locus YLR418C, strain cdc73, active compounds read low 1.06 | S. cerevisiae deletion strains, locus YML016C, strain PPZ1, active compounds read low 0.995 | S. cerevisiae deletion strains, locus YML032C, strain rad52, active compounds read low 0.968 | S. cerevisiae deletion strains, locus YML120C, strain ndi1, active compounds read low 0.985 | S. cerevisiae deletion strains, locus YML124C, strain tub3, active compounds read low 0.987 | S. cerevisiae deletion strains, locus YMR058W, strain fet3, active compounds read low 0.994 | S. cerevisiae deletion strains, locus YMR078C, strain ctf18, active compounds read low 0.978 | S. cerevisiae deletion strains, locus YMR125W, strain sto1, active compounds read low 0.978 | S. cerevisiae deletion strains, locus YMR129W, active compounds read low 0.982 | S. cerevisiae deletion strains, locus YMR205C, strain PFK2, active compounds read low 0.969 | S. cerevisiae deletion strains, locus YMR223W, strain ubp8, active compounds read low 0.982 | S. cerevisiae deletion strains, locus YMR231W, strain pep5, active compounds read low 0.99 | S. cerevisiae deletion strains, locus YMR263W, strain SAP30, active compounds read low 1 | S. cerevisiae deletion strains, locus YMR307W, strain GAS1, active compounds read low 1.09 | S. cerevisiae deletion strains, locus YNL067W, strain RPL9B, active compounds read low 0.999 | S. cerevisiae deletion strains, locus YNL071W, strain lat1, active compounds read low 0.988 | S. cerevisiae deletion strains, locus YNL128W, strain TEP1, active compounds read low 0.987 | S. cerevisiae deletion strains, locus YNL153C, strain GIM3, active compounds read low 1.01 | S. cerevisiae deletion strains, locus YNL183C, strain NPR1, active compounds read low 0.939 | S. cerevisiae deletion strains, locus YNL209W, strain ssb2, active compounds read low 0.976 | S. cerevisiae deletion strains, locus YNL233W, strain BNI4, active compounds read low 1.02 | S. cerevisiae deletion strains, locus YNL248C, strain rpa49, active compounds read low 0.98 | S. cerevisiae deletion strains, locus YNL250W, strain rad50, active compounds read low 0.983 | S. cerevisiae deletion strains, locus YNL271C, strain bni1, active compounds read low 0.993 | S. cerevisiae deletion strains, locus YNL298W, strain CLA4, active compounds read low 0.971 | S. cerevisiae deletion strains, locus YNL307C, strain MCK1, active compounds read low 0.975 | S. cerevisiae deletion strains, locus YNL322C, strain KRE1 (second series), active compounds read low 0.96 | S. cerevisiae deletion strains, locus YNL322C, strain KRE1, active compounds read low 0.983 | S. cerevisiae deletion strains, locus YNR049C, strain mso1, active compounds read low 0.968 | S. cerevisiae deletion strains, locus YNR052C, strain pop2, active compounds read low 0.975 | S. cerevisiae deletion strains, locus YOL006C, strain TOP1, active compounds read low 1.02 | S. cerevisiae deletion strains, locus YOL012C, strain htz1 0.871 | S. cerevisiae deletion strains, locus YOL147C, strain pex11, active compounds read low 0.992 | S. cerevisiae deletion strains, locus YOR001W, strain rrp6, active compounds read low 0.988 | S. cerevisiae deletion strains, locus YOR061W, strain CKA2, active compounds read low 0.994 | S. cerevisiae deletion strains, locus YOR069W, strain VPS5, active compounds read low 0.996 | S. cerevisiae deletion strains, locus YOR070C, strain gyp1, active compounds read low 0.989 | S. cerevisiae deletion strains, locus YOR080W, strain dia2, active compounds read low 0.983 | S. cerevisiae deletion strains, locus YOR083W, strain WHI5, active compounds read low 0.968 | S. cerevisiae deletion strains, locus YOR106W, strain vam3, active compounds read low 0.944 | S. cerevisiae deletion strains, locus YOR136W, strain idh2, active compounds read low 0.985 | S. cerevisiae deletion strains, locus YOR144C, strain elg1, active compounds read low 0.97 | S. cerevisiae deletion strains, locus YOR184W, strain ser1, active compounds read low 0.976 | S. cerevisiae deletion strains, locus YOR231W, strain MKK1, active compounds read low 0.985 | S. cerevisiae deletion strains, locus YOR265W, strain rbl2, active compounds read low 0.976 | S. cerevisiae deletion strains, locus YOR270C, strain vph1, active compounds read low 1.07 | S. cerevisiae deletion strains, locus YOR290C, strain snf2, active compounds read low 0.964 | S. cerevisiae deletion strains, locus YOR316C, strain cot1, active compounds read low 0.995 | S. cerevisiae deletion strains, locus YPL051W, strain arl3, active compounds read low 0.97 | S. cerevisiae deletion strains, locus YPL055C, strain LGE1, active compounds read low 1.02 | S. cerevisiae deletion strains, locus YPL078C, strain atp4, active compounds read low 0.981 | S. cerevisiae deletion strains, locus YPL106C, strain sse1, active compounds read low 0.979 | S. cerevisiae deletion strains, locus YPL240C, strain hsp82, active compounds read low 0.996 | S. cerevisiae deletion strains, locus YPL241C, strain CIN2, active compounds read low 0.971 | S. cerevisiae deletion strains, locus YPL256C, strain CLN2, active compounds read low 0.979 | S. cerevisiae deletion strains, locus YPR119W, strain clb2, active compounds read low 0.988 | S. cerevisiae deletion strains, locus YPR141C, strain kar3, active compounds read low 0.989 | S. cerevisiae deletion strains, locus YPR163C, strain tif3, active compounds read low 0.97 | S. cerevisiae deletion strains, locus YPR167C, strain met16, active compounds read low 1 | S. cerevisiae deletion strains, strain wtn01, active compounds read low 0.993 | S. cerevisiae strains, strain wild type, active compounds read low 0.995
